The source of these data is PubChem BioAssay (NCATS).

Results filed as inconclusive are left out. The source made the active and inactive calls. Calls follow the shape of the dose curve; as a rule, active = well fitted cell-killing curve with a large enough effect; inconclusive = small, poorly fitted or top-dose-only effect; inactive = flat fitted curve, though single readings scatter.

This test can be described thus: Cell Viability - LYMP2-020 (AID 986). Also: nearly all actives have a fitted effect of over 55% in size. The note with it: series mostly up to 92.2 µM. An excerpt: NIH Chemical Genomics Center [NCGC]
NIH Molecular Libraries Screening Centers Network [MLSCN]
National Institutes of Environmental Health Sciences [NIEHS]
National Toxicology Program [NTP]
We have developed a 1536-well cell-based assay for quantitative high throughput screening (qHTS) against a number of cell lines to determine in vitro cytotoxicity of small molecules. This particular assay uses a human lymphoblastoid cell line (LYMP2-020) purchased from Coriell Institute for Medical Research.
NCGC Assay Protocol Summary:
The CellTiter-Glo luminescent cell viability assay (Promega) is a homogeneous method to measure the number of viable cells in culture. The end point readout of this assay is based on quantitation of intracellular ATP, an indicator of metabolic activity, using the luciferase reaction. Luciferase catalyzes the oxidation of beetle Luciferin to oxyluciferin and light in the presence of ATP. The luminescent signal is proportional to amount of ATP present.
Using the CellTiter-Glo luminescent cell viability assay, the amount of cellular ATP was measured in the lymphoblastoid cell line with complete culture medium following compound treatment for 24 hours. The assay was performed in opaque white Kalypsys 1536-well plates. In the screen, tetraoctylammonium bromide was used as positive control. Library compounds were measured for their ability to cause acute toxicity in the cell line, as reflected by a decrease in intracellular ATP levels, in a concentration-dependent manner. […] AC50 values were determined from concentration-response data modeled with the standard Hill equation.
qHTS protocol for CellTiter Glo lymphoblastoid cellular assay
[Step] [Parameter] [Value] [Description]
1. Reagent; 5 uL; 2500 lymphoblastoid cells/well
2. Time; 5 hr; 37 C incubation
4. Controls; 23 nL; Tetraoctylammonium bromide 6.4pM to 92 uM
5. Time; 24 hr; 37 C incubation
6. Reagent; 5 uL; CellTiter Glo reagent
7. Time; 30 min; Room Temperature
8. Detection; Luminescence; Viewlux plate reader
Keywords: cell viability, cytotoxicity, lymphoblastoid cell line, luminescence, NTPHTS, NTPHTS_NCGC, NIEHS, DSSTox, MLSMR, MLSCN, NIH Roadmap, qHTS, NCGC
Take `Oc1ccc(Cl)cc1`: the call was inactive.

`NCCc1ccc(O)cc1`: the compound was called inactive.

With `C[C@]12CCC(=O)C=C1CC[C@@H]1[C@@H]2CC[C@]2(C)C(=O)CC[C@@H]12`, the outcome was inactive.

Regarding `Clc1ccc(C(c2ccc(Cl)cc2)C(Cl)(Cl)Cl)cc1`, the compound was called inactive.

Consider `Nc1ccccc1C(=O)O`, for which the call was inactive.

Regarding `COP(=S)(OC)Oc1ccc(SC)c(C)c1`, the compound was classed as inactive.

On to `CCC(C)(C)c1ccc(O)cc1`, for which the outcome was inactive.

As for `COC(=O)C(c1ccccc1)C1CCCCN1` (stereo not drawn), the outcome was inactive.

Regarding `COc1cc(OC)c(OC)cc1C=O`, the compound was called inactive.

As for `C[C@]12CCC(=O)C=C1CC[C@@H]1[C@@H]2CC[C@@]2(C)[C@H]1CC[C@]2(C)O`, the compound was called inactive.

As to `CC(C)c1cccc(C(C)C)c1O`, the result was inactive.

Take `Nc1ccccc1`: the call was inactive.

For `CCCC(C)(COC(N)=O)COC(N)=O`, the outcome was inactive.

With `CC(C)NC(C)C`, the result was inactive.

As to `CN1C[C@H](C(=O)N[C@]2(C)O[C@@]3(O)[C@@H]4CCCN4C(=O)[C@H](Cc4ccccc4)N3C2=O)C=C2c3cccc4[nH]cc(c34)C[C@H]21`, the compound was classed as inactive.

With `C[C@]1(O)CC[C@H]2[C@@H]3CCC4=CC(=O)CC[C@]4(C)[C@@]3(F)[C@@H](O)C[C@@]21C`, the compound was classed as inactive.

Consider `O=P1(N(CCCl)CCCl)NCCCO1` (stereo not drawn), for which the compound was called inactive.

`CCOC(=O)CC(SP(=S)(OC)OC)C(=O)OCC` (stereo not drawn): the compound was called inactive.
